PubChem BioAssay (EPA / NIEHS)
Records with an inconclusive call do not appear. Calls of active or inactive are those of the source. Rule for the calls: active = hit-call score of the fitted dose curve at least 0.9, where 1 is the maximum; inconclusive = response in the unintended direction; inactive = score below 0.9.

Test system: not listed separately
Assay: ACEA_ER_AUC_viability: ACEA Biosciences xCELLigence Real-Time Cell Analysis on Estrogen Receptor Agonism for Viability (AID 2283782);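 note: continuous compound exposure with impedance area under curve over 80 h; hit means loss of impedance signal meaning reduced cell growth or viability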
In short: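 T-47D human breast cells in phenol red-free RPMI1640 with 10% charcoal-stripped FBS were dosed with an 8-point 1:4 dilution series from 100 uM top final concentration, in duplicate. Impedance-based growth was followed for 80 h; AUC analysed versus DMSO.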

Structure (SMILES)	outcome	AC50
CCCCCC[C@@H](O)C/C=C\CCCCCCCC(=O)OCC(O)CO (stereo partly drawn)	inactive	
Oc1ccc(-c2ccccc2)c(Cl)c1		82.6 µM (active)
C[Si](C)(C)N[Si](C)(C)C	inactive	
CCCCC(CC)COC(=O)/C=C/c1ccc(OC)cc1 (stereo not drawn)		40.1 µM (active)
O=C1CCCN1C1CCCCC1	inactive	
Cc1c[nH]c(=O)[nH]c1=O		68.6 µM (active)
N#Cc1ccc(C(c2ccc(C#N)cc2)n2cncn2)cc1	inactive	
Cn1cccc1	inactive	
CC(=O)OCc1ccccc1	inactive	
CC(C)OC(=O)c1ccccc1	inactive	
C[N+](C)(C)CCCNS(=O)(=O)C(F)(F)C(F)(F)C(F)(F)C(F)(F)C(F)(F)C(F)(F)C(F)(F)C(F)(F)F		111 µM (active)
CCN1CN(CC)CN(CC)C1		66.4 µM (active)
CCC(C)C(=O)OC (stereo not drawn)	inactive	
O=C(O)c1ccc2c(c1)C(=O)OC2=O	inactive	
COCC(=O)O	inactive	
Nc1ncnc2nc[nH]c12	inactive	
Oc1c(Cl)cc(Cl)c(Cl)c1Cl		90.9 µM (active)
CN(C)c1ccc2nc3ccc(=[N+](C)C)cc-3sc2c1		16.5 µM (active)
CC1(C)C(=O)N(CO)C(=O)N1CO	inactive	
O=C(O)CCC(=O)O	inactive	
CCCCCCCCCCCCCC(=O)OC(C)C	inactive	
CCCCC(C=O)CC (stereo not drawn)	inactive	
CCCCCCCCCC(C)=O	inactive	

Molecular target: AR (gene 367) (UniProt P10275)
Assay: ACEA_AR_agonist_80hr: ACEA Biosciences xCELLigence Real-Time Cell Analysis on Androgen Receptor Agonism for Proliferation (AID 2283783);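 note: hits increase impedance growth signal above DMSO baseline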
In short: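 22Rv1 human prostate cancer cells were seeded after preconditioning in assay medium and monitored overnight, then dosed in an eight-point 1:4 dilution series from 100 uM (≤0.5% DMSO). Impedance-based growth was read at 80 h, gain-of-signal versus DMSO.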

Chain of AR (gene 367) (P10275 whole entry, looked up): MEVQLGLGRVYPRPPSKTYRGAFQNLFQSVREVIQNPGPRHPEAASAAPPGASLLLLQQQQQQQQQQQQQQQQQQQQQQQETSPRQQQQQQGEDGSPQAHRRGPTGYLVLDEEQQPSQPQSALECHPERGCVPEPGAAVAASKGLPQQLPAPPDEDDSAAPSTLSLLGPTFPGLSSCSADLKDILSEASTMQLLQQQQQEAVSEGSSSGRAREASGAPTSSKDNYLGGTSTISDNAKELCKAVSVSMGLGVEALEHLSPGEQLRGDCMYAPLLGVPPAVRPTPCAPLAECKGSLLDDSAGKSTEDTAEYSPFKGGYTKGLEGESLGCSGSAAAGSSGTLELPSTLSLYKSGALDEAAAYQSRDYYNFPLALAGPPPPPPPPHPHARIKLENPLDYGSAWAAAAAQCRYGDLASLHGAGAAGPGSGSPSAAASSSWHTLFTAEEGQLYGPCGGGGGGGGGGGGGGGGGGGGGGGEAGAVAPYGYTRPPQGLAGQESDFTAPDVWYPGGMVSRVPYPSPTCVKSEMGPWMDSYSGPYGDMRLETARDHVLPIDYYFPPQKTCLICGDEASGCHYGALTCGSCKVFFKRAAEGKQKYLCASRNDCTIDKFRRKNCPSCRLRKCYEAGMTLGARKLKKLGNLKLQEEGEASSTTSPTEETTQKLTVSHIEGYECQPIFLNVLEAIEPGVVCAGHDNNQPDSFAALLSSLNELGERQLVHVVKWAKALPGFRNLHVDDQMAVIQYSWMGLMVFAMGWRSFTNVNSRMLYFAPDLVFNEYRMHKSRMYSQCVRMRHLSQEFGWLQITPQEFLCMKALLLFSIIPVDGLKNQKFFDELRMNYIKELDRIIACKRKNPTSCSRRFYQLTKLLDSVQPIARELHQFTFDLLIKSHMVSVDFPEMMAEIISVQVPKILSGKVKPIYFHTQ

Structure (SMILES)	outcome	AC50
CCCCCC[C@@H](O)C/C=C\CCCCCCCC(=O)OCC(O)CO (stereo partly drawn)	inactive	
Cc1ccc(C)c(OCCCC(C)(C)C(=O)O)c1	inactive	
Oc1ccc(-c2ccccc2)c(Cl)c1	inactive	
COc1cc(O)c(C(=O)c2ccccc2)cc1S(=O)(=O)O		0.0228 µM (active)
O=C(O)c1ccc2c(c1)C(=O)OC2=O	inactive	
C=C1C[C@H]2[C@@H]3C=C(C)C4=CC(=O)CC[C@]4(C)[C@H]3CC[C@]2(C)[C@@]1(OC(C)=O)C(C)=O	inactive	
CN(C)Cc1cc(CN(C)C)c(O)c(CN(C)C)c1	inactive	
CCC[Si](OC)(OC)OC	inactive	

Test system: not listed separately
Assay: STM_H9_NormalizedViability: Cytotoxicity Assessment at 120 hours in the Stemina devTOX quickPredict H9 human embryonic stem cell (hESC)-based Assay (AID 2283784)
In short: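 Undifferentiated H9 hESCs kept pluripotent were exposed to compound, with media and chemical replaced every 24h. CellTiter-Fluor protease-substrate fluorescence was background-corrected and normalized per plate to the 0.1% DMSO vehicle; signal loss indicates reduced viability.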

Structure (SMILES)	outcome	AC50
COc1ccc(C(=O)c2ccccc2)c(O)c1	inactive	
CC(CCC(=O)O)(c1ccc(O)cc1)c1ccc(O)cc1		0.0494 µM (active)
Oc1ccccc1Cc1ccccc1O	inactive	
CN(C)c1ccc2nc3ccc(=[N+](C)C)cc-3sc2c1		4.5 µM (active)

Molecular target: AR (gene 367) (UniProt P10275)
Assay: ACEA_AR_antagonist_80hr: ACEA Biosciences xCELLigence Real-Time Cell Analysis on Androgen Receptor Antagonism for Proliferation (AID 2283787);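 note: hits lower the impedance growth signal relative to DMSO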
In short: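 Impedance readout (RT-CES), 80 h post-dose; loss-of-signal vs DMSO baseline. 22Rv1 cells in assay medium. Compounds: 8-pt 1:4 series, max 100 uM final, up to 0.5% DMSO; n = 2.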

Structure (SMILES)	outcome	AC50
CCCCCC[C@@H](O)C/C=C\CCCCCCCC(=O)OCC(O)CO (stereo partly drawn)	inactive	
Cc1ccc(C)c(OCCCC(C)(C)C(=O)O)c1	inactive	
Oc1ccc(-c2ccccc2)c(Cl)c1		0.56 µM (active)
COc1ccc(C(=O)c2ccccc2)c(O)c1	inactive	
N#Cc1ccc(C(c2ccc(C#N)cc2)n2cncn2)cc1	inactive	
CC(=O)OCc1ccccc1	inactive	
O=C(O)c1ccc2c(c1)C(=O)OC2=O	inactive	
C=C1C[C@H]2[C@@H]3C=C(C)C4=CC(=O)CC[C@]4(C)[C@H]3CC[C@]2(C)[C@@]1(OC(C)=O)C(C)=O		0.152 µM (active)
CCc1cccc(C)c1N	inactive	
CC(=O)OC1CCCCC1C(C)(C)C (stereo not drawn)	inactive	
CCCCCCCCCCCCCC(=O)OC(C)C	inactive	
CCCCCCCCCC(C)=O	inactive	
Cc1c(C(=O)c2c[nH]n(C)c2=O)ccc(S(C)(=O)=O)c1C1=NOCC1	inactive	
